Holding throughout (experiment): Cytotoxic Profiling of Annotated Libraries Using Quantitative High-Throughput Screening (AID 1296008); further: nearly all actives have a fitted effect of over 60% in size
Common to all, as to settings: Five cell lines viability, CellTiter-Glo ATP luminescence, 48-72 h; max response: hits give low values
Background: ATP-based viability assays read luminescence as a measure of living cells.

The test system of one assay is HEK293. Summed up: (§1)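 Cells exposed to compounds for 48 or 72 hr at 37 degrees Celsius. Viability read as ATP-coupled luminescence with CellTiter-Glo after 10 min at room temperature.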
Another assay relates to HaCat. Summed up: as §1
The test system of a further assay is KB-3-1. The gist of the method:
as §1

The test system of the next assay is NIH3T3. The gist of the method:
as §1

This is an account of results in PubChem BioAssay (NCATS).

Inconclusive results are not listed. Values without a mark were called inactive. Active and inactive are the calls of the source. The call rests on the fitted dose curve; in most records, active means well fitted inhibition curve with a large enough effect; inconclusive means small, poorly fitted or top-dose-only effect; inactive means flat fitted curve, though single readings scatter.
On the % scale 0 is the no-effect control and ±100 the full control effect; potency means the concentration at half of the fitted maximal effect.

Consider `CNCc1ccc(-c2cc(-c3nc(-c4ccc(S(=O)(=O)C(C)C)cc4)cnc3N)on2)cc1`, for which the Potency is 1.16 µM (active) in the assay with HEK293 and 1.3 µM (active) in the assay with KB-3-1. Further, the max response in the assay on HaCat is -11.6%.
Regarding `CO/N=C(/C(=O)N[C@@H]1C(=O)N2C(C(=O)O)=C(Cn3ccc(=N)n3CCO)CS[C@H]12)c1csc(N)n1`, the max response in the assay on HEK293 was -94.3%; in the assay with KB-3-1, -6.11%. Also, the compound was called inactive with HaCat and with NIH3T3.
As to `CC1=CC(=O)CC(C)(C)C1CCC(C)O[C@@H]1O[C@H](CO[C@@H]2OC[C@@H](O)[C@H](O)[C@H]2O)[C@@H](O)[C@H](O)[C@H]1O` (stereo not given in full), the max response in the assay on HEK293 is -8.79%; with HaCat, 4.17%; in the assay on KB-3-1, 1.12%; in the assay with NIH3T3, 3.34%.
For `CCOCc1cc(OC)c(-c2ccc(C[C@H](NC(=O)c3c(F)cccc3F)C(=O)O)cc2)c(OC)c1`, in the assay with HEK293, the max response is -1.31%. In addition, the compound was classed as inactive in the assay on HaCat and in the assay with KB-3-1.
On to `CN1c2ccccc2C(=O)N2CCC3c4ccccc4NC3C21` (stereo not given), for which the Potency in the assay on HEK293 is 2.55 µM (active); in the assay on HaCat, 2.02 µM (active); in the assay with KB-3-1, 3.6 µM (active); with NIH3T3, 7.18 µM (active).
Turning to `CC1(C)C=CN2C(=O)C3=CCCN3C(=O)[C@@H]2C[C@@]12Nc1ccccc1C2=O`, the results for the max response in the assay with HEK293, with HaCat and with NIH3T3 were -9.52%, -4.92% and -3.89%, respectively. In addition, the compound was classed as inactive with KB-3-1.
`COc1cc2ncnc(Nc3ccc(F)c(Cl)c3)c2cc1NC(=O)/C=C/CN1CCCCC1`: the Potency in the assay with HEK293 was 7.31 µM (active); with HaCat, 0.0411 µM (active); with KB-3-1, 13 µM (active); in the assay on NIH3T3 it was 16.4 µM (active).
Take `CC1(C)CCCC2(C)C1CC(=O)C13CC(CCC12)C(O)(CO)C3` (stereo not given): the max response with HEK293 was 0.204%; with KB-3-1 it was 8.26%; in the assay with NIH3T3, 2.51%. The outcome in the assay on HaCat was inactive.
